Data published in PubChem BioAssay (NCI).
This is part of a sample that, as a whole, favours compounds with a hit. Of some 83,000 tested, about 20% had one in any assay.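 Each cell line was grown in a 96-well plate and treated with one concentration of compound for 48 hours. Values below 10 were considered active.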 The source made the active and inactive calls.

The compounds below were run on HL-60(TB) leukemia (assay: NCI-60 one-dose screen, 48 h (100 = growth as untreated, 0 = no growth, -100 = all killed)). Conditions: 10 µM unless noted.

Structure (SMILES)	growth
COc1ccc2cc(-c3nn(-c4ccc(C(=O)O)cc4)cc3CO)ccc2c1	50.3% (inactive)
C=CC(=O)N1CCC(Oc2cc3c(Nc4ccc(Cl)c(Cl)c4F)ncnc3cc2OC)CC1	24.7% (inactive)
Nc1nc(N)c2c(n1)NC(c1cccc(Nc3ccnc4cc(C(F)(F)F)ccc34)c1)CC(c1ccc(Cl)cc1)=N2 (centres undefined)	34.3% (inactive)
CC(=O)N1N=C(c2ccc(Nc3nc(Nc4ccc(F)cc4)nc(Nc4ccc(Cl)cc4)n3)cc2)CC1c1ccc(N(C)C)cc1 (centres undefined)	19% (inactive)
COc1cc(/C=C/C(=O)c2c(C)nc3ccccc3c2/C=C/c2ccc(C)cc2)cc(OC)c1OC	12.5% (inactive)
C=C(C)[C@@H]1CC[C@]2(N=C=O)CC[C@]3(C)[C@H](CC[C@@H]4[C@@]5(C)Cc6c([nH]c7ccccc67)C(C)(C)[C@@H]5CC[C@]43C)[C@@H]12	46.2% (inactive)
O=[N+]([O-])c1cccc(-c2nc3sccn3c2-c2ccnc(NCCCNS(=O)(=O)c3ccc(F)cc3)n2)c1	-12.9% (active)
CCCCC1=c2c([nH]c3ccc(OC)cc23)=NC2C=CC=NC12 (centres undefined)	80.5% (inactive)
C=C1CC[C@@H](C(=O)OC)Cc2nc(C)ccc21	100% (inactive)
COc1cc(C(=O)N2CCN(c3ccccc3OC)CC2)c(NC(=O)c2cnccn2)cc1OCc1ccccc1	47.5% (inactive)
O=C(Nc1ccc(OS(=O)(=O)c2ccccc2)cc1)C1CCCCC1	94% (inactive)
COc1ccc(C(=O)C/C(=C\c2ccc(O)c(OC)c2)C(=O)NN)cc1	66.4% (inactive)
Cc1ccccc1NC(=O)CN(C)C	87.9% (inactive)
CCCCCC#CC1OC23CCCCC2C(C#N)(C(=N)O3)C1(C#N)C#N (centres undefined)	81% (inactive)
COc1nc(N)nc2c1ncn2C1OC(CO)CC1O (centres undefined)	98.9% (inactive)
CCOC(=O)c1c2c(n3cccc(Cl)c13)C(=O)c1ncccc1C2=O	34% (inactive)
O=C(Nc1ccc(NC(=O)c2cc(=O)[nH]c3ccccc23)cc1)Nc1cccc(C(F)(F)F)c1	99.8% (inactive)

Structure (SMILES)	growth
Cc1cc(-c2ccc(N=Nc3c(C)nn(-c4ccc(S(=O)(=O)O)cc4)c3O)c(C)c2)ccc1N=Nc1ccc(O)c(C(=O)O)c1	99% (inactive)
N#C/C(=C\c1ccc(-c2cccc(C(F)(F)F)c2)o1)c1nc(-c2ccco2)cs1	101% (inactive)
COc1cc(/C=C\c2cc(OC)c(OC)c(OC)c2)cc(N/C=C\C(=O)c2c[nH]c3ccccc23)c1OC	-30% (active)
CCNCCCn1c2c(c3ccc(Cl)cc3c1=O)C(=O)c1cc(OC)cnc1-2	-42.9% (active)
CC1(C)C(=O)/C(=C\c2cccnc2)C[C@]2(C)[C@H]3CC[C@@H]4[C@H]5[C@H](C(=O)/C=C/c6cccnc6)CC[C@]5(C(=O)O)CC[C@@]4(C)[C@]3(C)CC[C@@H]12	0.806% [100 µM] (active)
O=C(Nc1ccncc1)C(=O)c1cn(S(=O)(=O)c2cccc3ccccc23)c2ccccc12	64% (inactive)
COc1cc2c3cc1Oc1c(OC)c(OC)cc4c1C(Cc1ccc(O)c(c1)Oc1ccc(cc1)CC3N(C)CC2)N(C)CC4 (centres undefined)	-32.4% (active)
CCCCC#Cc1c(I)n(C2OC(CO[Si](C)(C)C(C)(C)C)C3OC(C)(C)OC32)c(=O)n(C(=O)c2ccccc2)c1=O (centres undefined)	20.4% (inactive)
N#Cc1c(NC(=O)c2ccc(Br)cc2)sc2c1CCCC2	14.1% (inactive)
NS(=O)(=O)c1cnccc1-n1ccc(=O)c(S(N)(=O)=O)c1	55.9% (inactive)
CCCCCCCC(=O)SCC/C=C/[C@@H]1CC(=O)NCc2nc(cs2)C2=N[C@@](C)(CS2)C(=O)N[C@@H](C(C)C)C(=O)N1	8.7% (active)
O=C1c2cc3c(cc2-c2c1c1ccc(Cl)cc1c(=O)n2CCCn1ccnc1)OCO3	-29.1% (active)
O=C1CCC(C(=O)N/N=C/c2cc(F)ccc2F)N1 (centres undefined)	99.2% (inactive)
COc1ccc(/C=C2\Cc3c(Br)cccc3C2=O)c(OC)c1	89.2% (inactive)
COc1ccc(C2=C(CN)C(O)NC(=NCC(=O)c3ccc4ccccc4c3)N2)cc1 (centres undefined)	97.9% (inactive)
COc1cc(C#N)cc(OC)c1OCCN(CCOc1c(OC)cc(C#N)cc1OC)S(=O)(=O)c1ccc(C)cc1	102% (inactive)
Cc1cc(N/N=C/c2nc(-c3ccc(Br)cc3)oc2C)c2cc(Cl)ccc2n1	-0.0323% (active)
